These results are taken from ChEMBL document CHEMBL4513216, “Probing the Open Global Health Chemical Diversity Library for Multistage-Active Starting Points for Next-Generation Antimalarials” (ACS Infect Dis, 2020).

The structures appear in SMILES notation. The whole screen tested about 69,000 compounds, of which about 8,600 (12%) showed an effect of 50% or more. The sample holds strong results, similar compounds and a random draw of the others, so the mix is not that of the screen.

For this experiment, the system named is Plasmodium berghei. Briefly: Screen against P. berghei liver stage (PbLuc), transformed with Luciferase, at 10uM. It counts as functional, HepG2. The conditions noted are these: tested at 10 uM.
Regarding `CC(C)(C)c1ncc2c(n1)CN(c1cc(NCCO)nc(N)n1)C2`, the INHIBITION is 3.84%. The same measure for `Cc1ccccc1N1CCN(C(=O)c2ncc(F)cc2F)C(C)C1` (stereo unspecified): 33%; for `Cc1nc(C)n(CC2CCCN(c3ccc(C#N)cn3)C2)n1` (stereo unspecified): -10.6%; for `CCc1ccc(CN2CCC3(CC(C(=O)NCC(C)C)=NO3)C2)o1` (stereo unspecified): 32.5%.

As for `Cc1cc(NC(=O)N2CCOCC2)nn1-c1ccccc1Cl`, the INHIBITION is on record as 33.4%. The same measure for `OC1CCN(c2ccnc(NCCc3ccccc3Cl)n2)C1` (stereo unspecified): 93.6%; for `COc1ccc(CNC(=O)Nc2cccnc2OC)cc1O`: 9.54%; for `Cc1nc(C)n(C2CCCN(C(=O)c3cccc4cn[nH]c34)C2)n1` (stereo unspecified): 56%.

Consider `N#Cc1cccc(N2CC3(CCN(C(=O)NC4CC4)C3)CC2=O)c1` (stereo unspecified), for which the INHIBITION stood at 33.4%. In the case of `CSc1ncc(CNC(C)c2cnn(-c3ccc(F)cc3F)c2C)cn1` (stereo unspecified), the INHIBITION is given as 50.3%. The figure for `Cc1nc(COC[C@H]2CCC[C@]23CN(C2CCOC2)CCO3)cs1` (stereo partly specified) is 49.7%.

As to `CCOc1ccnc(N2CCCN(c3nc(CC)ns3)CC2)n1`, the INHIBITION is reported as -12.5%. Take `O=C(NCC1CC1)C1CN(Cc2cccs2)Cc2ccnn2C1` (stereo unspecified): the INHIBITION came to -19.1%. The figure for `COc1cc(C(=O)N2CCCC(c3cc(C)[nH]n3)C2)ccc1C` (stereo unspecified) is 24%; for `Cc1ccccc1-n1ncc2c(=O)n(CCN3CCCC3)cnc21` it is -16.3%. On to `COc1ccc(CN2CCC(c3cc(O)nc(C)n3)C2)c(OC)c1` (stereo unspecified), for which the INHIBITION is -12.2%.

As for `C=C(C)COc1cccc(C(=O)N2CCC3(CCOCC3)CC2)c1`, the INHIBITION is 52.6%. The figure for `Cc1cccc(-c2nc(CNC3CCc4nc(C)nn4C3)no2)c1` (stereo unspecified) is 19.6%; for `CCOCC(=O)N1CCc2nc(C)nc(NC(C)C)c2CC1` it is 32.1%; for `CNC(=O)C1(Cc2cc(C(C)C)no2)CCN(Cc2cccnc2)C1` (stereo unspecified) it is 13.125%. The figure for `COc1ccc(-c2nccc(C3CCCN3C)n2)cc1` (stereo unspecified) is 16.5%; for `CC(C)NC(=O)N1CC[C@@H](N(C)C)[C@@H]1Cc1ccncc1` it is 28.2%. The same measure for `O=C(NC1CC1)C1CCc2nnc(-c3cccc(C(F)(F)F)c3)n21` (stereo unspecified): 17.6%; for `CN(C)CCN1CC(C(=O)NCc2cn3cccnc3n2)CC1=O` (stereo unspecified): 23.9%.

Consider `CN(Cc1nccn1C)C1CCCN(CCCc2ccccc2)C1` (stereo unspecified), for which the INHIBITION was 43.7%. The figure for `CCOC(=O)c1sc(NC(=O)CCCC(=O)O)c(C#N)c1C` is 28.2%. On to `CCCc1n[nH]c(C2CN(C(=O)CCCn3ccnc3C)CCO2)n1` (stereo unspecified), for which the INHIBITION turned out to be 87.2%.

Regarding `NC(=O)CN1CCC(c2csc(Nc3cnccn3)n2)CC1`, the INHIBITION is reported as 33.8%. The same measure for `Cc1nc(NCCc2noc(C3CCCO3)n2)c2sccc2n1` (stereo unspecified): 82.2%; for `CC(C)CCN1C2(CCN(Cc3nccs3)C2)c2ccccc2S1(=O)=O` (stereo unspecified): 78.8%; for `Cn1cc(C(=O)N[C@@H]2CN(Cc3cccnc3)[C@@H]3CCCO[C@@H]32)cn1`: 3.25%. The same measure for `COCCNC(=O)N1CC(Cc2ccccc2F)C1`: -20.6%. Turning to `O=C(NCc1cncc2c1CCN(Cc1cccs1)C2)C1CC1`, the INHIBITION stood at 9.67%. Consider `Cc1noc(C(C)N(C)Cc2ccco2)n1` (stereo unspecified), for which the INHIBITION amounted to -33.4%. For `Cc1ccc(CN2CCc3ncnc(-c4cccnc4)c3CC2)o1`, the INHIBITION is 13.7%. The figure for `Cc1nc(-c2ccncc2)ncc1C(C)NC(=O)C1=NN(C)C(=O)CC1` (stereo unspecified) is -9.29%; for `CC(C)N1CCO[C@H]2CN(C(=O)c3ccsc3)C[C@H]21` it is -5.05%. As for `Cc1cccn2c(CNC(C)CO)cnc12` (stereo unspecified), the INHIBITION is on record as 24.7%. The figure for `CC(=O)N1CCN(C(=O)NCc2ccc(Cl)s2)CC1` is 42%; for `CN(Cc1ccc(CCC(C)(C)O)cc1)Cc1cccc(O)c1` it is 22.5%. The figure for `CN(CCc1ccccn1)C(=O)c1cccs1` is 50.8%; for `CCOC(=O)c1n[nH]cc1-c1cncn1CCn1nc(C)c(Cl)c1C` it is -39.4%. The figure for `CCC(Nc1nc(C)nc2onc(C)c12)c1cccs1` (stereo unspecified) is 79.9%; for `Cc1cnn(CC2CN(Cc3nc(C)no3)CCO2)c1` (stereo unspecified) it is 4.71%; for `COc1ccc(OC)c(CNCc2c(C)nc3sc(C)cn23)c1` it is 10.8%.

For `Cc1ccc(O)c(CNC2CCCN(Cc3noc(C4CC4)n3)C2)n1` (stereo unspecified), the INHIBITION was found to be 15.3%. The figure for `Cc1csc(C(C#N)C(=O)NCc2ccccc2)n1` (stereo unspecified) is 52.6%. `Oc1nc(N2CCCC2)nc2nccc(-c3ccccn3)c12`: the INHIBITION was -13%. The figure for `CSc1ncc(CNC(C)c2cnn(-c3ccccc3)c2C)cn1` (stereo unspecified) is 36.7%; for `Cc1cc(C(=O)N2CCCC(c3nc(C)no3)C2)on1` (stereo unspecified) it is 20%. The figure for `Cc1ncsc1CCN(C)C(=O)CN1CC2(CCNCC2)OC1=O` is -5.52%; for `CCCOc1ccccc1NCC(=O)Nc1ccc(CC)cc1` it is 15%. The same measure for `CCn1ncc(CNc2[nH]cnc3nncc2-3)c1C`: 25.3%; for `CCOCC1CN(C(=O)Cc2ccccn2)Cc2c1cnn2CC` (stereo unspecified): 42.7%. Regarding `Cc1ccc(CN(C(=O)NCC2CCCO2)C2CC2)o1` (stereo unspecified), the INHIBITION was -56.2%. The same measure for `O=C(N1CCOCC1)N1CCC2(CC1)CN(c1ccccn1)CCO2`: 67.2%; for `Cc1cccc(C(C(=O)NCc2nc(-c3ncccn3)no2)N(C)C)c1` (stereo unspecified): 56.3%. The figure for `CCS(=O)(=O)CCN1CCCC1c1noc(C)n1` (stereo unspecified) is 16.8%.

On to `CC(C)OCCCN(Cc1ccncc1)Cc1cccc(F)c1F`, for which the INHIBITION is -12.9%. Consider `Cc1nc(CN(Cc2ccncc2)C2CCN(C)CC2)cs1`, for which the INHIBITION was 8.46%.

In the case of `CC(C)n1cc(CN2CCCN(C(=O)CN3CCCC3=O)CC2)cn1`, the INHIBITION was 33.7%. The figure for `COc1c(NS(=O)(=O)c2ccc(F)c(C)c2)c(C)nn1C` is 29.6%. The same measure for `Cc1noc(C2CCCN(C(=O)c3ccc(Br)o3)C2)n1` (stereo unspecified): 60.5%. The same measure for `N#CCCN(CCC#N)C(=O)CN(C1CC1)C1CCc2ccccc21` (stereo unspecified): -40.5%. For the molecule `CN(C)C(c1ccccn1)C1CCC(CNC(=O)C2CC2)CC1` (stereo unspecified), the INHIBITION came out at -103%. The same measure for `Cn1cc(C2COC3(CCN(C(=O)c4ccccn4)CC3)C2)cn1` (stereo unspecified): 42.7%.
